Measurements as given in PubChem BioAssay (NCI).
The panel holds about 83,000 compounds, 20% with a hit somewhere; the sample as a whole holds those more often.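 Activity criterion: percent growth below 10, measured after cells in 96-well plates were exposed to a single compound concentration for 48 hours.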 The source made the active and inactive calls.

How the values were obtained:
Assay in all cases: NCI-60 one-dose screen, 48 h (100 = growth as untreated, 0 = no growth, -100 = all killed)
Conditions in all cases: 10 µM unless noted
[1] = tested on: HCT-15 colon
[2] = tested on: HT29 colon
[3] = tested on: SNB-75 CNS
[4] = tested on: SNB-19 CNS
[5] = tested on: U251 CNS
[6] = tested on: PC-3 prostate
[7] = tested on: SK-MEL-5 melanoma
[8] = tested on: LOX IMVI melanoma
[9] = tested on: SK-MEL-28 melanoma
[10] = tested on: SK-MEL-2 melanoma
[11] = tested on: EKVX NSCLC
[12] = tested on: SN12C renal
[13] = tested on: UO-31 renal
[14] = tested on: TK-10 renal
[15] = tested on: ACHN renal
[16] = tested on: A498 renal
[17] = tested on: CCRF-CEM leukemia
[18] = tested on: MOLT-4 leukemia
[19] = tested on: CAKI-1 renal

Measured: growth

Cc1cccc(C)c1NC(=O)CSC(=S)N1CCN(CCOCCO)CC1
inactive: [1] 105% | [2] 93.6% | [3] 96.7% | [4] 99% | [5] 104% | [6] 99.7% | [7] 110% | [8] 96% | [9] 105% | [10] 95% | [11] 95% | [12] 105% | [13] 89.7% | [14] 85.8% | [15] 106% | [16] 103% | [17] 107% | [18] 104%

COc1ccc(-c2nc3c(c(C)nn3-c3ccc(F)cc3)c(=O)[nH]2)cc1
active: [15] 6.33%
inactive: [1] 83% | [2] 58.6% | [3] 11.1% | [4] 75% | [5] 44% | [6] 78.1% | [7] 79.1% | [8] 75.2% | [9] 96.8% | [10] 92.3% | [11] 81.6% | [12] 56.9% | [13] 52.1% | [14] 65.8% | [16] 70.8% | [17] 86.9% | [18] 98.1%

COc1ccc2[nH]c(-c3ccc(Cl)cc3)cc(=O)c2c1
inactive: [1] 96.4% | [2] 96.3% | [3] 93.4% | [4] 96% | [5] 96.7% | [6] 88% | [7] 95.6% | [8] 100% | [9] 104% | [10] 96.3% | [11] 95.2% | [12] 93.6% | [13] 94.4% | [14] 93.4% | [15] 103% | [16] 93.2% | [17] 36.3% | [18] 99.2%

COc1cc(/C=C2\C(=O)N(CC(O)COc3cc(O)c4c(=O)cc(-c5ccccc5)oc4c3)c3ccccc32)cc(OC)c1O (configuration not stated)
inactive: [1] 59.1% | [2] 88.2% | [3] 81.1% | [4] 92.2% | [5] 91.6% | [6] 61.1% | [7] 50% | [8] 80.2% | [9] 92% | [10] 82.2% | [11] 78.8% | [12] 84% | [13] 50.6% | [14] 137% | [15] 80.4% | [16] 105% | [17] 59.1% | [18] 63.8%

Cc1cc(N2CCCCC2)nc(N(CCNc2ccnc3cc(Cl)ccc23)Cc2ccco2)n1
active: [2] 6.61% | [4] -69.9% | [7] -90.5% | [8] -12.6% | [18] 0.376%
inactive: [1] 13.8% | [3] 43.9% | [5] 14.4% | [6] 13.9% | [9] 38.9% | [10] 76.4% | [11] 64.8% | [12] 24% | [13] 40.6% | [14] 68.5% | [15] 27.8% | [16] 61.3% | [17] 10.2%

C=C1C(=O)O[C@H]2[C@H]1CC/C(COC(=O)N[C@H](Cc1c[nH]c3ccccc13)C(=O)OC)=C\CC[C@@]1(C)O[C@@H]21
inactive: [2] 14.9% | [3] 82% | [4] 66.7% | [5] 72.7% | [6] 57.3% | [7] 39% | [8] 13.7% | [10] 70.4% | [11] 63.6% | [12] 41.7% | [14] 25.8% | [16] 83%
active: [1] 1.89% | [9] 9.69% | [13] -4.81% | [15] -17.7% | [18] 4.53%

Cn1cc(-c2csc(-c3cn(CCNC(=O)OC(C)(C)C)c4ccccc34)n2)c2cccnc21
inactive: [1] 60.1% | [2] 90.9% | [3] 88.5% | [4] 94.3% | [5] 83.1% | [6] 36.9% | [7] 20.1% | [8] 82.4% | [9] 94.3% | [10] 88.2% | [11] 67.9% | [12] 87.8% | [13] 42.7% | [14] 122% | [15] 74.3% | [16] 82.4% | [17] 43.4% | [18] 42.3%

O=C1Nc2ccccc2/C1=C/c1cn(CCCn2c3ccccc3c(=O)c3ccccc32)c2ccccc12
inactive: [1] 82.3% | [2] 91.8% | [3] 69.7% | [4] 98.2% | [5] 93.3% | [6] 62.5% | [7] 74.7% | [8] 86% | [9] 107% | [10] 84.4% | [11] 60.3% | [12] 92% | [13] 44.6% | [14] 140% | [15] 89% | [16] 112% | [17] 98.4% | [18] 77.7%

C=C1C(=O)O[C@H]2[C@H]1CC/C(COC(=O)NCc1c[nH]c3ccccc13)=C\CC[C@@]1(C)O[C@@H]21
active: [1] 4.35% | [2] 8.59% | [13] -62.7% | [15] -36.2% | [17] 7.29% | [18] 1.16%
inactive: [3] 72.1% | [4] 69.4% | [5] 82.8% | [6] 50.4% | [7] 45.2% | [8] 16.4% | [9] 33.9% | [10] 70.5% | [11] 84.2% | [12] 44.4% | [14] 34.3% | [16] 102%

O=C(N/N=C/c1ccccc1SSc1ccccc1/C=N/NC(=O)c1ccccc1)c1ccccc1
inactive: [1] 21.6% | [2] 43.3% | [3] 65.8% | [4] 44.8% | [5] 34.1% | [6] 40.2% | [7] 22.5% | [8] 11.1% | [9] 39.6% | [10] 24.8% | [11] 25.8% | [12] 43.4% | [13] 18.6% | [14] 31.8% | [15] 15.4% | [16] 75.8% | [17] 16% | [18] 10.8%

COc1cnc2c(c1)C(=O)c1c-2n(CCCNCCN2CCOCC2)c(=O)c2cc([N+](=O)[O-])ccc12
active: [1] 0.784% | [2] 1.17% | [3] -4.98% | [5] -56.5% | [7] -87.8% | [8] -66.2% | [12] 4.54% | [13] -85.8% | [14] -0.695% | [15] -69.6% | [19] -29.5% | [17] 2.23% | [18] -1.41%
inactive: [4] 15.2% | [6] 15.7% | [9] 47.5% | [10] 19% | [11] 15.8%

NCCn1cc(-c2nc(-c3c[nH]c4ncccc34)cs2)c2cc(F)ccc21
inactive: [1] 58.9% | [2] 67.2% | [3] 64.2% | [4] 86.1% | [5] 84.1% | [6] 58.5% | [7] 80% | [8] 81.7% | [9] 101% | [10] 94.7% | [11] 48.6% | [12] 79% | [13] 53.3% | [14] 142% | [15] 76.4% | [16] 91.4% | [17] 49% | [18] 57%

O=[N+]([O-])c1ccc(N/N=C(\C(=N/Nc2ccc([N+](=O)[O-])cc2[N+](=O)[O-])c2ccccc2)c2ccccc2)c([N+](=O)[O-])c1
active: [14] -1.75%
inactive: [1] 84.3% | [2] 63.5% | [3] 99% | [4] 102% | [5] 36.4% | [6] 85.2% | [7] 94.3% | [8] 97.7% | [9] 101% | [10] 95.9% | [11] 108% | [12] 97.5% | [13] 86.4% | [15] 95.7% | [19] 81.1% | [16] 103% | [18] 92.2%

COc1ccc(C2(Cl)c3ccccc3N(c3ccccc3)c3ccccc32)cc1
active: [1] 8.52% | [2] 3.7% | [3] 3.72% | [4] 6.63% | [5] -87.5% | [6] -24.4% | [7] -87.3% | [8] -84.3% | [9] -74.7% | [10] -39.9% | [11] 0.119% | [12] -1.51% | [13] 7.46% | [14] 8.72% | [15] 4.85% | [19] 7.42%
inactive: [17] 20.6% | [18] 12.7%

COc1ccc(C2C(C#N)=C(N)Oc3c2sc2c(F)cccc32)cc1 (configuration not stated)
inactive: [1] 24.4% | [4] 22.8% | [5] 24.2% | [6] 15.7% | [7] 22.5% | [8] 29.9% | [9] 60.5% | [10] 19.8% | [11] 50.3% | [12] 39.7% | [13] 37.6% | [14] 56.6% | [15] 42.9% | [16] 41.4% | [17] 14.9%
active: [2] 7.77% | [3] 3.73% | [18] 8.8%

O=C1CCC/C=C\C[C@H]2C=C(Cl)C(=O)/C2=C/C[C@H](CCCCC(F)(F)F)OC(=O)CCC/C=C\C[C@H]2C=C(Cl)C(=O)/C2=C/C[C@H](CCCCC(F)(F)F)O1
inactive: [11] 13.3% [7.5 µM]
active: [1] 1.46% [7.5 µM] | [2] -50.5% [7.5 µM] | [3] -1.55% [7.5 µM] | [4] -37.9% [7.5 µM] | [5] -67.7% [7.5 µM] | [6] -44.8% [7.5 µM] | [7] -94.1% [7.5 µM] | [8] -80.2% [7.5 µM] | [9] -52.6% [7.5 µM] | [10] -45.5% [7.5 µM] | [12] -27.1% [7.5 µM] | [13] -93.3% [7.5 µM] | [14] -23% [7.5 µM] | [15] -93.1% [7.5 µM] | [16] -49.5% [7.5 µM] | [17] 3.14% [7.5 µM] | [18] 1.97% [7.5 µM]
